Most compounds without a hit are left out; they make up all but 21% or so of the library.
Pf growth 96h: P. falciparum growth inhibition at 96 hours; P. falciparum luciferase reporter growth, 96 h; Potency, µM (series often up to 28.7 µM), usual class: inhibitors; actives 6.9% (n = 320,000); AID 504834
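Two-generation exposure (96 h) targets delayed-death phenotype. Reporter parasites carrying integrated firefly luciferase, in red cells at 2% hematocrit and 0.05% parasitemia final, kept at 37 C, 5% CO2; luminescence loss indicates inhibition.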
Pf growth 48h: inhibits P. falciparum growth in the first generation, 48 h; P. falciparum luciferase growth in erythrocytes, 48 h; Potency, µM (titrated, usually from 28.7 µM), hits mostly inhibitors; actives 5.9% (n = 310,000)
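Luminescence readout; reporter = integrated firefly luciferase in P. falciparum. RBC culture at 2% hematocrit, 0.1% parasitemia final, 37 C/5% CO2; decreased signal taken as growth inhibition.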
HCV inhibitor: blocks hepatitis C virus | Huh7.5.1 HCVcc-Cre infection, luciferase reporter, 44 h | Potency, µM (doses to about 41.8 µM), hits mostly inhibitors | actives 3.4% (n = 340,000)
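Seed cells (1,000/well) for 4 h; treat with compound and infect with HCVcc-Cre, moi about 0.5. Incubate 44 h, then detect luciferase activity.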
CHX counter: counter-screen for Shiga toxin inhibitors: cycloheximide protein synthesis inhibition. AID 2314. cell reporter, cycloheximide protein synthesis inhibition counterscreen. actives 12% (n = 300,000). max response, %; in the data active = max response mostly above about 13%, no sharp cut-off; inactive = mostly below about 14%; note: read at 38.3 µM for the half of the compounds with a filed dose
Shiga toxin inh: blocks Shiga toxin action in Vero cells; inhibition, % at 38.7 µM; actives 9.2% (n = 290,000); AID 2315; Vero cells, Shiga toxin protein synthesis inhibition reporter; in the data active = inhibition mostly above about 28%, no sharp cut-off; inactive = mostly below about 43%
AMA1-RON2 inh: disrupts binding of P. falciparum AMA1 to RON2 | actives 0.2% (n = 360,000) | Potency, µM (series often up to 58.2 µM), most hits filed as inhibitors | AlphaScreen AMA1-biotinylated RON2 peptide binding; note: nearly all actives have a fitted effect of over 45% in size
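AMA1 (3D7) with his tag at 25 nM final met compounds first, then biotinylated RON2 peptide at 25 nM; detection used donor plus acceptor beads, 10 µg/mL apiece, read by AlphaScreen after 30 min at room temperature.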
Each line names hits and unclear results; the compound was inactive in the other large screens. Unless noted, calls come from the whole dose curve; as a rule, active = well fitted curve in the direction sought with a large enough effect; inconclusive = small, poorly fitted or top-dose-only effect, or another doubt; inactive = no such curve, though single readings can be large; an effect the other way counts as inactive or inconclusive.

N#Cc1cccc(C#N)c1NCC1CCCO1 (stereo not given)	none
COc1ccc(C2=NN(C(=O)c3ccco3)C(c3ccco3)C2)cc1OC (stereo not given)	CHX counter 14, Shiga toxin inh 41
CCN(CC)C(=O)C1CCN(Cc2cn(C)nc2-c2ccc(Oc3ccccc3)cc2)CC1	Pf growth 48h 7.4µM
CCOc1cc2c(cc1OCC)-n1cccc1C(c1ccc(F)cc1)NC2 (stereo not given)	Pf growth 48h inconclusive, AMA1-RON2 inh inconclusive
Cc1cc(N/N=C/c2ccccc2F)nc(NCc2ccccc2)n1	Pf growth 96h inconclusive, Pf growth 48h inconclusive, HCV inhibitor inconclusive, AMA1-RON2 inh inconclusive
O=c1cc(N2CCCCC2)c(-c2ccccc2)nn1Cc1c(Cl)cccc1Cl	Pf growth 96h 10µM, Pf growth 48h inconclusive, HCV inhibitor inconclusive
OC(COCc1ccccc1)COCc1ccccc1	none (no result: Pf growth 96h, Pf growth 48h, CHX counter, Shiga toxin inh)
Cc1cc(C)cc(OCCCn2ccnc2)c1	Pf growth 96h 4.7µM
CC(C)OCCCNC(=O)c1c(N)n(Cc2cccs2)c2nc3ccccc3nc12	Pf growth 96h 12µM, Pf growth 48h 9.3µM, HCV inhibitor 10µM
CCc1cc2c(=O)n3c(nc2s1)-c1[nH]c2ccc(OC)cc2c1CC3	Pf growth 96h 2.9µM, CHX counter 15
CC(=O)N1CCN(c2nc(CC(C)C)c3c(c2C#N)CCC3)CC1	Pf growth 96h inconclusive, Pf growth 48h inconclusive, HCV inhibitor inconclusive
CCOC(=O)c1nnn(-c2nc(N3CCCC3)nc(N3CCCC3)n2)c1-c1ccccc1	Pf growth 48h inconclusive, HCV inhibitor 18µM
O=C(Nc1cccc(Cl)c1)N1CCC(CO)(CCOc2ccccc2)CC1	Pf growth 96h 13µM
Cc1ccc(OCCCCn2ccnc2)c([N+](=O)[O-])c1	Pf growth 96h inconclusive, Pf growth 48h inconclusive, HCV inhibitor inconclusive, CHX counter 21
COc1ccc2c(Cl)c(C(=O)NC3CCS(=O)(=O)C3)sc2c1 (stereo not given)	HCV inhibitor inconclusive, CHX counter 20, Shiga toxin inh 36
Cc1nn(-c2ccc(F)cc2)c(Cl)c1/C=N/NC(=O)c1ccc(O)cc1	Pf growth 48h inconclusive, HCV inhibitor inconclusive, CHX counter 20, Shiga toxin inh 61
CCCCn1c(C)cc2c(c1=O)C1O[C@](c3ccsc3)(Cc3cc(OC)c(OC)cc31)O2	Pf growth 96h inconclusive, Pf growth 48h inconclusive (no result: HCV inhibitor, AMA1-RON2 inh)
O=C1c2cccnc2C(Nc2ccc(Br)cc2)N1Cc1cccs1 (stereo not given)	none
O=C(NC1CCCC1)c1cc(-c2cccc(Cl)c2)on1	Pf growth 96h inconclusive, CHX counter 37, Shiga toxin inh 131
COc1ccc(S(=O)(=O)N2CCOC2CNC(=O)C(=O)NCCc2ccc(S(N)(=O)=O)cc2)cc1 (stereo not given)	Pf growth 96h inconclusive
CCOC(=O)C1CCN(C(=O)CSc2nc3ncccc3[nH]2)CC1	Pf growth 96h inconclusive
CCc1ccc(-c2csc(NC(=O)C3=NN(c4ccccc4)C(=O)CC3)n2)cc1	Pf growth 96h inconclusive, HCV inhibitor inconclusive
CC(=O)N1CC(C(=O)Nc2ccc3c(c2)OCO3)Oc2ccccc21 (stereo not given)	none (no result: Pf growth 96h, Pf growth 48h, CHX counter, Shiga toxin inh)
COc1cc2c(cc1OC)CN(CC(=O)Nc1ccc(S(=O)(=O)N3CCCC3)cc1)CC2	Pf growth 96h 13.1µM
CCC1(c2ccccc2)NC(=O)N(CC(=O)NNC(=O)c2ccc(F)cc2)C1=O (stereo not given)	none (no result: CHX counter, Shiga toxin inh)
CCOC(=O)c1c(C)[nH]c(C(=O)N/N=C/c2cc([N+](=O)[O-])ccc2O)c1C	Pf growth 96h inconclusive, Pf growth 48h inconclusive, HCV inhibitor 11µM
CCOc1ccc(NC(=O)CN(C)C(=O)c2c(-c3c(F)cccc3Cl)noc2C)cc1OCC	Pf growth 96h 1µM, Pf growth 48h inconclusive, HCV inhibitor inconclusive (no result: CHX counter, Shiga toxin inh)
Cc1cc(OCC(O)CN)ccc1Cl (stereo not given)	Pf growth 96h 0.738µM
CC(Oc1ccc2c3c(c(=O)oc2c1)CCC3)C(=O)NCCCn1ccnc1 (stereo not given)	Pf growth 96h inconclusive
CCOC(=O)c1c(C)[nH]c(C(=O)N/N=C\c2ccccc2O)c1C	Pf growth 96h inconclusive, Pf growth 48h inconclusive, HCV inhibitor inconclusive, CHX counter 29, Shiga toxin inh 35
CCc1ccc(N/C(SCc2ccccc2C)=C(/C#N)C(=O)NCc2ccco2)cc1	Pf growth 48h 13µM, HCV inhibitor inconclusive, CHX counter 15
CC(Sc1ccc(S(=O)(=O)N(C)C)cn1)C(=O)NC1CCCC1 (stereo not given)	none (no result: CHX counter, Shiga toxin inh)
Cc1cc(C)c(-c2csc(NC(=O)C3=NN(c4ccccc4)C(=O)CC3)n2)c(C)c1	Pf growth 96h 9.3µM, Pf growth 48h inconclusive
N/C(=N\OC(=O)c1ccc(OCC(F)(F)F)nc1)c1ccc(Cl)cc1	Pf growth 96h inconclusive
O=C(NCc1ccccn1)Nc1cccc(Cl)c1	Pf growth 96h inconclusive, CHX counter 29, Shiga toxin inh 43 (no result: Pf growth 48h)
COc1ccccc1NC(=O)CSc1nncs1	none (no result: Pf growth 96h, Pf growth 48h, CHX counter, Shiga toxin inh)
Cc1ccc(N2CC(C(=O)Nc3nnc(SCC(=O)N4CCOCC4)s3)CC2=O)cc1 (stereo not given)	none
Cc1cc(=O)oc2cc(OCC(=O)N/N=C/c3ccccc3O)ccc12	Pf growth 96h 9.3µM
CC1CCC(NC(=O)Cn2cnc3sccc3c2=O)CC1 (stereo not given)	none (no result: CHX counter, Shiga toxin inh)
Cc1ccc(C(=O)COc2ccc3c(C)cc(=O)oc3c2)cc1	Pf growth 48h inconclusive, HCV inhibitor inconclusive
O=C(CSc1ncn[nH]1)N1CCCCC1	none
CC(C)CC(NC(=O)C(NC(=O)OC(C)(C)C)C(C)C)C(=O)NC(CCC(=O)OCc1ccccc1)C(N)=O (stereo not given)	Pf growth 96h inconclusive, Pf growth 48h 1.9µM
O=C(Nc1ccc(Cl)cc1)N1CC1	HCV inhibitor inconclusive (no result: Pf growth 96h, Pf growth 48h, CHX counter, Shiga toxin inh)
Cc1ccc(NC(=O)c2c(-c3c(F)cccc3Cl)noc2C)cc1F	Pf growth 96h inconclusive, Pf growth 48h 9.3µM, HCV inhibitor inconclusive
Cc1ccc(NC(=O)c2ccccc2F)nc1	CHX counter 43, Shiga toxin inh 66 (no result: Pf growth 96h)
CC1CCN(C(=O)CSc2nnc(CNC(=O)c3ccc(S(=O)(=O)N(C)C)cc3)o2)CC1	HCV inhibitor inconclusive
O=C(CSc1ncc(-c2ccccc2)[nH]1)Nc1ccccc1F	CHX counter 40, Shiga toxin inh 72
O=C(CCN1C(=O)c2ccccc2C1=O)Nc1ccc(-c2nc3ccccc3s2)cc1	Pf growth 96h 1.3µM, CHX counter 33, Shiga toxin inh 110
COC(=O)C1=C(c2ccc3ccccc3c2)C[C@@H]2CC[C@H]1N2C(=O)N1CCCC1	Pf growth 96h inconclusive, Pf growth 48h 9.3µM, HCV inhibitor 10µM (no result: CHX counter, Shiga toxin inh)
COc1ccc(N2CCN(C(=O)CCCC(=O)c3ccccc3)CC2)cc1	none
C[C@@H](CO)NC(=O)c1nc[nH]c1C(=O)N[C@H](C)c1ccccc1	none (no result: Pf growth 96h, Pf growth 48h, HCV inhibitor, CHX counter, Shiga toxin inh)
Cc1cccc(C(=O)NC(C(=O)Nc2ccc(S(=O)(=O)Nc3nccs3)cc2)C(C)C)c1 (stereo not given)	none (no result: Pf growth 96h, Pf growth 48h, CHX counter, Shiga toxin inh)
N/C(=N\OC(=O)c1ccc(Cl)cc1)c1ccn[nH]1	HCV inhibitor inconclusive, CHX counter 39, Shiga toxin inh 49

Source: PubChem BioAssay
